Results filed as inconclusive are left out. The source made the active and inactive calls. Unless noted, calls come from the whole dose curve; as a rule, active = well fitted curve in the direction sought with a large enough effect in the repeat runs; inconclusive = weak or mixed curves; inactive = no such curve, though single readings can be large; an effect the other way counts as inactive or inconclusive.
Columns and labels:
[1] = qHTS assay to identify aromatase inhibitors - cell viability counter screen (AID 743084);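 note: cells stimulated with testosterone during compound exposure; nearly all actives have a fitted effect of over 55% in size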
[2] = biological target: Aryl hydrocarbon receptor (Homo sapiens) (UniProt P35869); assay: qHTS assay to identify small molecule that activate the aryl hydrocarbon receptor (AhR) signaling pathway (AID 743085); note: nearly all actives have a fitted effect of over 15% in size; note: potency is the fitted concentration of half-maximal effect;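 for activation: HG2L7.5c1 human HepG2 liver cells with stably integrated DRE-driven firefly reporter; series mostly up to about 70 µM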
Outline: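 Compounds were tested in HepG2 hepatocellular carcinoma cells harbouring a stably integrated luciferase gene under control of 20 DREs. Increased reporter signal after 24 h treatment at 37C was taken as AhR activation.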

[3] = qHTS assay to identify small molecule that activate the aryl hydrocarbon receptor (AhR) signaling pathway - cell viability counter screen (AID 743086);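 note: HepG2 liver cells carrying the AhR DRE luciferase reporter; series mostly up to about 70 µM; nearly all actives have a fitted effect of over 45% in size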
Outline: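 HepG2-AhR-luc (HG2L7.5c1) cells, 4000/well, treated 24 h at 37 C with compound; viability measured as CellTiter-Fluor fluorescence after 30 min in the same wells as the luciferase read.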

[4] = biological target: Peroxisome proliferator-activated receptor gamma (Homo sapiens) (UniProt P37231); assay: qHTS assay to identify small molecule agonists of the peroxisome proliferator-activated receptor gamma (PPARg) signaling pathway (AID 743094; active = well fitted activation curve with a large enough effect in the signal ratio in the repeat runs, not every such curve was filed as active; the % refers to the signal ratio)
Outline: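 Stably transfected HEK293H cells (GeneBLAzer PPARg UAS-bla) were incubated with test substances for 17 h at 37C after a 5 h pre-incubation; beta-lactamase activity was then detected by FRET substrate fluorescence.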

[5] = biological target: Peroxisome proliferator-activated receptor gamma (Homo sapiens) (UniProt P37231); assay: qHTS assay to identify small molecule antagonists of the peroxisome proliferator-activated receptor gamma (PPARg) signaling pathway (AID 743191; calls by dose curve; note: series mostly up to about 63 µM; nearly all actives have a fitted effect of over 30% in size)
Outline: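 GeneBLAzer PPARg UAS-bla HEK293H cells, 5 h post-plating, exposed to compounds 17 h at 37C. LiveBLAzer B/G FRET substrate added for 1 h at room temperature; beta-lactamase reporter read by fluorescence intensity.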

[6] = qHTS assay to identify small molecule antagonists of the peroxisome proliferator-activated receptor gamma (PPARg) signaling pathway - cell viability counter screen (AID 743194); conditions: Potency: co-treated with 50 nM rosiglitazone; note: nearly all actives have a fitted effect of over 55% in size
Outline: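 Cytotoxicity counter screen in PPARg-bla HEK293H cells, same wells as reporter assay. Compounds plus 50 nM rosiglitazone (final) for 17 h at 37 C, then viability read by CellTiter-Glo luminescence.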

[7] = qHTS assay for small molecule agonists of the antioxidant response element (ARE) signaling pathway - cell viability counter screen (AID 743203; calls by dose curve; note: nearly all actives have a fitted effect of over 55% in size)
Outline: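 Cells (ARE-bla HepG2, 2,000/well) receive DMSO-dissolved compounds after a 5 hrs rest. Plates incubate 16 hrs at 37C/5% CO2. CellTiter-Glo luminescence is then recorded after 30 min at room temperature.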

[8] = qHTS assay for small molecule activators of the heat shock response signaling pathway - cell viability counter screen (AID 743209); note: nearly all actives have a fitted effect of over 50% in size
Outline: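 Quantitative HTS format, Tox21 10K library. HeLa cells carrying an HSE-driven beta-lactamase reporter were treated 5 h at 37 C, then assessed for viability by CellTiter-Glo luminescence.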

[9] = qHTS assay for small molecule activators of the heat shock response signaling pathway (AID 743210; active = well fitted activation curve with a large enough effect in the signal ratio in the repeat runs, with a control signal flat, not every such curve was filed as active; the % refers to the signal ratio;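 note: HeLa cells with beta-lactamase reporter driven by heat shock elements; series mostly up to about 63 µM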)
Outline: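 Quantitative high-throughput format using an engineered HeLa line in which heat shock response elements drive beta-lactamase; after 5 h with compound, cells received a B/G FRET substrate and fluorescence was read.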

[10] = biological target: Peroxisome proliferator-activated receptor delta (Homo sapiens) (UniProt Q03181); assay: qHTS assay to identify small molecule agonists of the peroxisome proliferator-activated receptor delta (PPARd) signaling pathway (AID 743212; calls by dose curve)
Outline: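 Quantitative high-throughput agonist screen in a HEK293H beta-lactamase reporter line under UAS control. Compounds in DMSO, at 37 C. Fluorescence read after 2 h with FRET substrate at room temperature.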

[11] = biological target: Peroxisome proliferator-activated receptor delta (Homo sapiens) (UniProt Q03181); assay: qHTS assay to identify small molecule antagonists of the peroxisome proliferator-activated receptor delta (PPARd) signaling pathway (AID 743215; active = well fitted inhibition curve with a large enough effect in the signal ratio in the repeat runs, not every such curve was filed as active; the % refers to the signal ratio;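 note: cells stimulated with agonist L165041 at 300 nM final during compound exposure; series mostly up to about 62 µM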)
Outline: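 Antagonist-mode beta-lactamase reporter screen: HEK293H cells with UAS-bla under PPARd control, stimulated by 300 nM L165041 (final) alongside test compound for 17 h at 37 C, then FRET fluorescence after 2 h substrate incubation.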

[12] = qHTS assay to identify small molecule agonists of the farnesoid-X-receptor (FXR) signaling pathway - cell viability counter screen (AID 743218); note: nearly all actives have a fitted effect of over 45% in size
Outline: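 In GeneBLAzer FXR-UAS-bla HEK 293T cells, compounds act for 16 h at 37 C. Cell viability is then scored in the reporter wells by CellTiter-Glo, 30 min at RT, luminescence.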

[13] = qHTS assay to identify small molecule antagonists of the farnesoid-X-receptor (FXR) signaling pathway - cell viability counter screen (AID 743221; active = well fitted cell-killing curve with a large enough effect in the repeat runs, not every such curve was filed as active; note: nearly all actives have a fitted effect of over 50% in size)
Outline: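 Multiplexed counter screen: viability of FXR-bla HEK 293T cells under agonist stimulation by chenodeoxycholic acid (50 uM, final) and test compound for 16 h at 37 C, measured by CellTiter-Glo luminescence in the reporter wells.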

[14] = qHTS assay to identify small molecule agonists of the peroxisome proliferator-activated receptor delta (PPARd) signaling pathway - cell viability counter screen (AID 743211); note: nearly all actives have a fitted effect of over 55% in size
Outline: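 Counter screen for cytotoxicity run in parallel with the PPARd reporter screen. Beta-lactamase reporter HEK293H cells exposed to compounds 17 h; ATP-based CellTiter-Glo luminescence quantified viability.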

[15] = qHTS assay to identify small molecule antagonists of the peroxisome proliferator-activated receptor delta (PPARd) signaling pathway - cell viability counter screen (AID 743213); note: nearly all actives have a fitted effect of over 50% in size
Outline: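 HEK293H cells with the PPARd UAS-bla reporter, co-treated 17 h at 37 C with compounds and L165041 (300 nM final), were lysed with CellTiter-Glo. Luminescence indicated viable cell content.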

[16] = biological target: Bile acid receptor (Homo sapiens) (UniProt Q96RI1); assay: qHTS assay to identify small molecule antagonists of the farnesoid-X-receptor (FXR) signaling pathway (AID 743217; active = well fitted inhibition curve with a large enough effect in the signal ratio in the repeat runs, not every such curve was filed as active; the % refers to the signal ratio)
Outline: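 Beta-lactamase reporter under UAS control in HEK 293T cells; compound exposure 16 h at 37 °C in the presence of chenodeoxycholic acid (50 uM final); signal from B/G FRET substrate after 2 h at room temperature.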

[17] = biological target: Bile acid receptor (Homo sapiens) (UniProt Q96RI1); assay: qHTS assay to identify small molecule agonists of the farnesoid-X-receptor (FXR) signaling pathway (AID 743220; active = well fitted activation curve with a large enough effect in the signal ratio in the repeat runs, not every such curve was filed as active; the % refers to the signal ratio)
Outline: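 Beta-lactamase reporter under UAS control in GeneBLAzer FXR HEK 293T cells (5000/well) measured with LiveBLAzer FRET substrate after 2 h at room temperature. Compound exposure lasted 16 h at 37C.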

[18] = biological target: Vitamin D3 receptor (Homo sapiens) (UniProt P11473); assay: qHTS assay to identify small molecule antagonists of the vitamin D receptor (VDR) signaling pathway (AID 743223; active = well fitted inhibition curve with a large enough effect in the signal ratio in the repeat runs, not every such curve was filed as active; the % refers to the signal ratio)
Outline: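 Cells carrying a VDR-driven beta-lactamase reporter (VDR-bla) were co-treated with compound and 3 nM final 1alpha,25-dihydroxyvitamin D3 for 16 h at 37C; reporter activity was measured as FRET substrate fluorescence after 2 h at room temperature.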

[19] = qHTS assay for small molecule agonists of the antioxidant response element (ARE) signaling pathway (AID 743202; active = well fitted activation curve with a large enough effect in the signal ratio in the repeat runs, not every such curve was filed as active; the % refers to the signal ratio)
Outline: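 Agonist mode reporter screen: HepG2 cells with ARE-controlled beta-lactamase are incubated with test compounds for 16 h at 37 C, and beta-lactamase activity is measured as fluorescence of cleaved B/G FRET substrate.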

[20] = biological target: Vitamin D3 receptor (Homo sapiens) (UniProt P11473); assay: qHTS assay to identify small molecule agonists of the vitamin D receptor (VDR) signaling pathway (AID 743222; calls by dose curve)
Outline: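 Agonist activity measured in VDR-bla reporter cells. Exposure 16 h, 37C, 5% CO2; detection by B/G FRET substrate, 2 h RT.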

Measured: Potency

Peroxisome proliferator-activated receptor delta (Homo sapiens), sequence (Q03181 whole entry, looked up): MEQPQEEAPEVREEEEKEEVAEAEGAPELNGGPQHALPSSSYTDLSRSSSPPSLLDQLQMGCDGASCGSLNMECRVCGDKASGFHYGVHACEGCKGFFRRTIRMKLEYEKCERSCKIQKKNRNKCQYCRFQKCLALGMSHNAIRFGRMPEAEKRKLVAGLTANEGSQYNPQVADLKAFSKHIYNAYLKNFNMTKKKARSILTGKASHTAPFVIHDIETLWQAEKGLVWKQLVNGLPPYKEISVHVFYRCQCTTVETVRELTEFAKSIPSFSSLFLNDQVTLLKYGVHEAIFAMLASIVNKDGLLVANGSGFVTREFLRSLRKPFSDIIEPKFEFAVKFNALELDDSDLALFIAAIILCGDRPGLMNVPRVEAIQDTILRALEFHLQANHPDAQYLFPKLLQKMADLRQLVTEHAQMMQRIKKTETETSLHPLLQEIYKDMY
Peroxisome proliferator-activated receptor gamma (Homo sapiens), sequence (P37231 whole entry, looked up): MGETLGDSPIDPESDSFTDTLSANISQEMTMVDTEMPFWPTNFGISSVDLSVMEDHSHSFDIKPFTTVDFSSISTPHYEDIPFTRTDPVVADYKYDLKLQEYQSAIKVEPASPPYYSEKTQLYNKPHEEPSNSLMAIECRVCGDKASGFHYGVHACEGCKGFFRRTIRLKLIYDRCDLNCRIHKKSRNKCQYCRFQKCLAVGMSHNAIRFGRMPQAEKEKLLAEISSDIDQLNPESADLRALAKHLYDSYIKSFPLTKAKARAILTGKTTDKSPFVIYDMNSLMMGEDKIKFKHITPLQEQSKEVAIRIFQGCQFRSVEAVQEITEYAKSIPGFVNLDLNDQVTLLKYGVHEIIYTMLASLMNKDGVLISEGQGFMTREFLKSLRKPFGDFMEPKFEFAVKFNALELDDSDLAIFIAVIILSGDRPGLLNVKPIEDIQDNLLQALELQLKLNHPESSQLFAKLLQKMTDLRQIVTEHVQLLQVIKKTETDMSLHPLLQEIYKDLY
Vitamin D3 receptor (Homo sapiens), sequence (P11473 whole entry, looked up): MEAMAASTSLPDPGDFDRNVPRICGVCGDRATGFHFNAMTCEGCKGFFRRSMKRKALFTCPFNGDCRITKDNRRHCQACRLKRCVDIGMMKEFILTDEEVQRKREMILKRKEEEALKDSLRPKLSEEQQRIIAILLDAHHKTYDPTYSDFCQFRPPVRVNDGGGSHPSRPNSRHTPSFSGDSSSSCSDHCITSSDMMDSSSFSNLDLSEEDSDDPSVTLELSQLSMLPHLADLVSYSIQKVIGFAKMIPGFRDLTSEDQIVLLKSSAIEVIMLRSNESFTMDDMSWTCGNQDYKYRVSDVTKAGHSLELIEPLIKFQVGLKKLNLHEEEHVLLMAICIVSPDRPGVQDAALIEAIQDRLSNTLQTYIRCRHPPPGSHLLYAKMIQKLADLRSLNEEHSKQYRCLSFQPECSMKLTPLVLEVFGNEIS
Bile acid receptor (Homo sapiens), sequence (Q96RI1 whole entry, looked up): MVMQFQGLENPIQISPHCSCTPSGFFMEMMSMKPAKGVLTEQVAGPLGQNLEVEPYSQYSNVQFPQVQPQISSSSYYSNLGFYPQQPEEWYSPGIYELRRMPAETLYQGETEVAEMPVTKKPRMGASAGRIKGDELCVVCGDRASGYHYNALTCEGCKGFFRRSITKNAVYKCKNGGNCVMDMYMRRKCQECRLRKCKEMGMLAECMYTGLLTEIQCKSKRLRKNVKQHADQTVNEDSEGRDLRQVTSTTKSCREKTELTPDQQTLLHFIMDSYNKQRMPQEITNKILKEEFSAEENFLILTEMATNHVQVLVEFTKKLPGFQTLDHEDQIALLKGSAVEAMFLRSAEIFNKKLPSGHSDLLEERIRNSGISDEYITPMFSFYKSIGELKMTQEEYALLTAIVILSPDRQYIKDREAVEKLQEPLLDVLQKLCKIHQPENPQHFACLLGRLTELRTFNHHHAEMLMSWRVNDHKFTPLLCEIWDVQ
Aryl hydrocarbon receptor (Homo sapiens), sequence (P35869 whole entry, looked up): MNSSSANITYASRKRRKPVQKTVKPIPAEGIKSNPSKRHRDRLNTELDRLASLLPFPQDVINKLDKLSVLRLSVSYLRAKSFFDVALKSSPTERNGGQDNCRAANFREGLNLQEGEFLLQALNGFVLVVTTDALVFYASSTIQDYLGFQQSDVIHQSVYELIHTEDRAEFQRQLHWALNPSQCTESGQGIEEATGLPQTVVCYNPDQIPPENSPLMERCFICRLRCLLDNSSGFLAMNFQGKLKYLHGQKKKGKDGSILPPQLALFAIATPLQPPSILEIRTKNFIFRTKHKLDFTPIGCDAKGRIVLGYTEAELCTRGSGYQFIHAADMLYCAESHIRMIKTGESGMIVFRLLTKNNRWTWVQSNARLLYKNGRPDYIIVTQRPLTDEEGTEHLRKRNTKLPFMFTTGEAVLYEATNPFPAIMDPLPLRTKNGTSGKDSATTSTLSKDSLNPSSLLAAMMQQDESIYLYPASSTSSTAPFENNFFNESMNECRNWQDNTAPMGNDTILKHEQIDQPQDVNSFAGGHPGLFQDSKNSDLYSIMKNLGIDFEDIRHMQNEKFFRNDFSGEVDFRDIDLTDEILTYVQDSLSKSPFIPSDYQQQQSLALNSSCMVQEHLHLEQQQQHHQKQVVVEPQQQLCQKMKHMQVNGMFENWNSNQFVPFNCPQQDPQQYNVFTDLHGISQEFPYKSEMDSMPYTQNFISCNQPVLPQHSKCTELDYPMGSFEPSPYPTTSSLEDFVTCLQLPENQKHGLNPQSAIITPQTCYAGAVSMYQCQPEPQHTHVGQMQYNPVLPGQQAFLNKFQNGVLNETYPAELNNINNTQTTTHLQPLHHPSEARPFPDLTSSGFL

CC(C)(N)Cc1ccc(Cl)cc1
not listed: [14] | [15] | [16] | [17] | [18] | [19] | [20]
inactive: all other assays above

C(COCC1CO1)OCC1CO1 (stereo unspecified)
not listed: [9] | [18] | [19] | [20]
inactive: all other assays above

O=C(Cl)c1ccccc1
not listed: [6] | [12] | [19] | [20]
inactive: all other assays above

ClCC1CO1 (stereo unspecified)
not listed: [8] | [16] | [17]
inactive: all other assays above

CC(C)(O)C(Cl)(Cl)Cl
not listed: [9] | [14] | [20]
inactive: all other assays above

[P]#[In]
not listed: [6] | [16] | [17] | [18] | [20]
inactive: all other assays above

CC(C)N(Cc1ccccc1)C(=O)C(C)(C)C
not listed: [6] | [14] | [16]
inactive: all other assays above

[O-][Br+2]([O-])O
not listed: [16] | [17] | [19]
inactive: all other assays above

CCN[C@@H](C)Cc1ccccc1
not listed: [6] | [11] | [19]
inactive: all other assays above

CCCN1CCC[C@@H]2Cc3nc(N)ncc3C[C@H]21
active: [2] 21.1 µM
not listed: [10] | [11] | [14] | [15] | [16] | [17] | [19]
inactive: all other assays above

CCOP(=O)(CN(CCO)CCO)OCC
not listed: [14] | [16] | [17] | [19]
inactive: all other assays above

CCC(C)(C#N)N=NC(C)(C#N)CC (stereo unspecified)
not listed: [16] | [17] | [18] | [19] | [20]
inactive: all other assays above

CN(C)CCN(C)C
not listed: [9] | [20]
inactive: all other assays above

CCN(CC)CCOC(=O)C(O)(c1ccccc1)c1ccccc1
not listed: [18] | [19] | [20]
inactive: all other assays above

CCOC(=O)N(C)N=O
not listed: [15] | [16] | [17] | [19]
inactive: all other assays above

OCC(Cl)CCl (stereo unspecified)
not listed: [8] | [16] | [17] | [20]
inactive: all other assays above

CCCCS(=O)(=O)Cl
not listed: [19]
inactive: all other assays above

c1cncc([C@@H]2CCCCN2)c1
not listed: [6] | [14] | [16] | [17]
inactive: all other assays above

— PubChem BioAssay (Tox21)
